# The source made the active and inactive calls. Rule for the calls: active = hit-call score of the fitted dose curve at least 0.9, where 1 is the maximum; inactive = score below 0.9.
# How the values were obtained:
# [1] = APR_HepG2_NuclearSize_72hr: Apredica 72-hour HepG2 Assay for Nuclear Size (AID 2282925); settings: high-content imaging, actives raise or lower the signal
# Method in brief: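 Nuclear size was read by high-content imaging of Hoechst 33342 stain after formaldehyde fixation. Compounds ran 72 h on HepG2 at 0.39 to 200 uM, with final DMSO 0.5% v/v. Curves fitted both directions relative to DMSO control.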
# [2] = ATG_CRE_CIS: Attagene CIS-FACTORIAL HepG2 Assay for human cAMP Responsive Element (CRE) binding protein 3 (AID 2282926); settings: HepG2 CRE cis-reporter, Attagene multiplexed mRNA; actives raise or lower the signal
# Method in brief: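 Cells carrying cis-regulated reporter constructs respond through their own endogenous factors. After 24 h treatment, RNA is reverse-transcribed, amplified, labelled and sized by capillary electrophoresis; up- and down-regulation are both scored against vehicle.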
# [3] = molecular target: CCAAT/enhancer-binding protein beta (Homo sapiens) (UniProt P17676); assay: ATG_C_EBP_CIS: Attagene CIS-FACTORIAL HepG2 Assay for human CCAAT/Enhancer Binding Protein (C/EBP) beta (AID 2282927); settings: HepG2 Attagene cis-factorial transcription factor reporter; actives raise or lower the signal
# Method in brief: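 Endogenous C/EBPb-driven reporter transcripts measured in transfected human HepG2 cells at 24 h via RT-PCR and capillary electrophoresis of labelled fragments. Activity fitted in both directions relative to DMSO baseline.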
# [4] = ATG_CMV_CIS: Attagene CIS-FACTORIAL HepG2 Assay for human CMV (Internal Marker) (AID 2282928); settings: HepG2 CMV promoter reporter, transcription factor profiling; actives raise or lower the signal;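 note: endpoint acts as a background internal control marker rather than a target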
# Method in brief: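 Bidirectional fits against DMSO are applied to reporter mRNA, read by RT-PCR with capillary electrophoresis, from HepG2 cells exposed 24 h. The endpoint serves as an internal CMV background marker within the cis-factorial reporter panel.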
# [5] = ATG_DR4_LXR_CIS: Attagene CIS-FACTORIAL HepG2 Assay for human Liver X Receptor (LXR), DR4 submotif (AID 2282929); settings: HepG2 Attagene DR4 cis-reporter, mRNA transcription; actives raise or lower the signal
# Method in brief: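 Endogenous factor activity at a DR4 cis-element is read as reporter mRNA in transiently transfected HepG2 cells. Exposure lasts 24 h; transcripts are amplified, fluorescently labelled and sized by capillary electrophoresis, with DMSO as baseline.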
# [6] = molecular target: Aryl hydrocarbon receptor (Homo sapiens) (UniProt P35869); assay: ATG_Ahr_CIS: Attagene CIS-FACTORIAL HepG2 Assay for human Aryl Hydrocarbon Receptor (Ahr) (AID 2282930); settings: HepG2 AhR cis-factorial reporter transcription; actives raise or lower the signal
# Method in brief: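 Reporter mRNA levels, quantified by RT-PCR and fluorescent capillary electrophoresis, reflect endogenous AhR transcriptional activity in HepG2 cells carrying transfected cis-promoter reporter constructs. Readout at 24 h post-dose; gain or loss fitted against DMSO baseline.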
# [7] = ATG_BRE_CIS: Attagene CIS-FACTORIAL HepG2 Assay for human Bone Morphogenetic Protein (BMP) Response Element (BRE) (AID 2282933); settings: HepG2 BMP response element reporter, Attagene transcription factor profiling; actives raise or lower the signal
# Method in brief: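 Transient MRTU transfection of human HepG2 liver cells; 24 h compound treatment; total RNA isolated, reverse-transcribed, PCR-amplified, 6-FAM labelled, HpaI-cut, capillary electrophoresis. DMSO = negative control/baseline, bidirectional fit.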
# [8] = molecular target: Retinoic acid receptor alpha (Homo sapiens) (UniProt P10276); assay: ATG_DR5_RAR_CIS: Attagene CIS-FACTORIAL HepG2 Assay for human Retinoic Acid Receptor Alpha (RARE), DR5 submotif (AID 2282934); settings: HepG2 Attagene cis-factorial RARE DR5 reporter, mRNA; actives raise or lower the signal
# Method in brief: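 Reporter transcripts from a DR5-regulated unit, measured via RT-PCR plus capillary electrophoresis, reflect endogenous RAR activity in transiently transfected human HepG2 liver cells. Exposure lasted 24 h; gain or loss of signal scored against DMSO.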
# [9] = molecular target: Transcription factor E2F1 (Homo sapiens) (UniProt Q01094); assay: ATG_E2F_CIS: Attagene CIS-FACTORIAL HepG2 Assay for human E2F Transcription Factor 1 (AID 2282935); settings: HepG2 Attagene cis-reporter, E2F reporter RNA transcripts; actives raise or lower the signal
# Method in brief: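 Gain or loss of reporter transcript, fitted against DMSO, reflects E2F1-driven transcription. Transiently transfected HepG2 dosed 24 h before RNA isolation. Quantified by fluorescent RT-PCR products separated by capillary electrophoresis.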
# [10] = ATG_E_Box_CIS: Attagene CIS-FACTORIAL HepG2 Assay for human Enhancer Box (E-box) (AID 2282936); settings: HepG2 E-box cis-reporter transcription, actives raise or lower the signal
# Method in brief: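 E-box-driven reporter transcripts measured in transiently transfected HepG2 after 24 h exposure: RNA reverse-transcribed, PCR-amplified, fluorescently labelled, digested and resolved by capillary electrophoresis. Gain or loss relative to DMSO.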
# [11] = ATG_M_61_CIS: Attagene CIS-FACTORIAL HepG2 Assay for M61 Transcription Factor (Internal Marker) (AID 2282937); settings: HepG2 Attagene CIS-FACTORIAL M61 internal marker reporter; actives raise or lower the signal
# Method in brief: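 This endpoint serves as an internal background control within a multiplexed HepG2 cis-reporter panel. Cells are exposed for 24 h; reporter mRNA is amplified, fluorescently labelled and sized by capillary electrophoresis, with DMSO as negative control.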
# [12] = ATG_EGR_CIS: Attagene CIS-FACTORIAL HepG2 Assay for human Early Growth Response 1 (EGR1) (AID 2282938); settings: HepG2 Attagene CIS-FACTORIAL EGR reporter mRNA; actives raise or lower the signal
# Method in brief: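 HepG2, transient MRTU transfection (cis promoters), 24 h compound. RNA → RT (oligo-dT) → PCR → 6-FAM labelling → HpaI cut → CE fluorescence. Bidirectional fit, DMSO baseline.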
# [13] = ATG_M_19_CIS: Attagene CIS-FACTORIAL HepG2 Assay for M19 Transcription Factor (Internal Marker) (AID 2282939); settings: HepG2 Attagene CIS-FACTORIAL M19 internal marker reporter; actives raise or lower the signal
# Method in brief: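 Transfect HepG2 with MRTU reporter library → dose chemical, 24 h → isolate total RNA, reverse-transcribe with oligo(dT) → PCR, 6-FAM label, HpaI cut (2 h, 37 C) → capillary electrophoresis. Bidirectional fit vs DMSO.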
# [14] = ATG_ERE_CIS: Attagene CIS-FACTORIAL HepG2 Assay for Estrogen Response Element (ERE) (AID 2282940); settings: HepG2 ERE cis-reporter, Attagene RNA transcript; actives raise or lower the signal
# Method in brief: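 Transient MRTU transfection of human HepG2; cis-element promoters; 24 h dosing; total RNA → RT (oligo dT) → PCR → 6-FAM primer extension → HpaI digest → CE fluorescence. Bidirectional fit, DMSO baseline.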
# [15] = ATG_Ets_CIS: Attagene CIS-FACTORIAL HepG2 Assay for human Erythroblast Transformation Specific (ETS) (AID 2282941); settings: HepG2 ETS cis-reporter transcription, actives raise or lower the signal
# Method in brief: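 Endogenous transcription factor activity read as reporter mRNA via RT-PCR and capillary electrophoresis, with gain or loss fitted bidirectionally against DMSO. Human HepG2 liver cells, transiently transfected CIS reporter constructs, 24 h exposure.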
# [16] = molecular target: Hepatocyte nuclear factor 3-beta (Homo sapiens) (UniProt Q9Y261); assay: ATG_FoxA2_CIS: Attagene CIS-FACTORIAL HepG2 Assay for human Forkhead box A2 (FOXA2) (AID 2282942); settings: HepG2 cis-reporter transcription factor activity, 24 h; actives raise or lower the signal
# Method in brief: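 Cells: HepG2, transient multiplex reporter transfection. Exposure 24 h. Detection: reporter-specific RT-PCR, fluorescent labelling, restriction digest, capillary electrophoresis. Analysis: bidirectional curve fit, DMSO as negative control.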
# [17] = ATG_FoxO_CIS: Attagene CIS-FACTORIAL HepG2 Assay for human Forkhead box O (FoxO) (AID 2282943); settings: HepG2 Attagene cis-reporter, FoxO element, mRNA; actives raise or lower the signal
# Method in brief: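 Endogenous transcription factor activity read from multiplexed cis-promoter reporter transcripts in transiently transfected HepG2, 24 h after dosing. Reporter RNA measured via RT-PCR plus capillary electrophoresis of FAM-labeled products; gain or loss relative to DMSO.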
# [18] = ATG_GATA_CIS: Attagene CIS-FACTORIAL HepG2 Assay for human GATA Binding Protein (AID 2282944); settings: HepG2 GATA cis-element reporter, Attagene multiplex mRNA; actives raise or lower the signal
# Method in brief: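 Transient MRTU transfection, HepG2, 24 h compound exposure. Total RNA → oligo(dT) RT → PCR → 6-FAM primer extension → HpaI cut → CE. Bidirectional fit vs DMSO.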
# [19] = ATG_AP_1_CIS: Attagene CIS-FACTORIAL HepG2 Assay for human Activator Protein 1 (AP-1) (AID 2282931); settings: HepG2 Attagene cis-factorial AP-1 reporter mRNA; actives raise or lower the signal
# Method in brief: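 Fluorescence of labelled PCR fragments separated by capillary electrophoresis gives reporter mRNA levels. HepG2 with transfected cis-regulated reporter units, 24 h exposure; DMSO serves as baseline for bidirectional curve fits.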
# [20] = ATG_AP_2_CIS: Attagene CIS-FACTORIAL HepG2 Assay for human Activator Protein 2 (AP-2) (AID 2282932); settings: HepG2 AP-2 cis-reporter, Attagene transcription factor profiling; actives raise or lower the signal
# Method in brief: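 Endogenous transcription factor activity is reported through transfected multiplex reporter constructs in HepG2, after 24 h of compound exposure. Transcripts were quantified by RT-PCR and capillary electrophoresis of fluorescent fragments. Bidirectional fit against DMSO.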
# Sequence of Aryl hydrocarbon receptor (Homo sapiens) (P35869 whole entry, looked up): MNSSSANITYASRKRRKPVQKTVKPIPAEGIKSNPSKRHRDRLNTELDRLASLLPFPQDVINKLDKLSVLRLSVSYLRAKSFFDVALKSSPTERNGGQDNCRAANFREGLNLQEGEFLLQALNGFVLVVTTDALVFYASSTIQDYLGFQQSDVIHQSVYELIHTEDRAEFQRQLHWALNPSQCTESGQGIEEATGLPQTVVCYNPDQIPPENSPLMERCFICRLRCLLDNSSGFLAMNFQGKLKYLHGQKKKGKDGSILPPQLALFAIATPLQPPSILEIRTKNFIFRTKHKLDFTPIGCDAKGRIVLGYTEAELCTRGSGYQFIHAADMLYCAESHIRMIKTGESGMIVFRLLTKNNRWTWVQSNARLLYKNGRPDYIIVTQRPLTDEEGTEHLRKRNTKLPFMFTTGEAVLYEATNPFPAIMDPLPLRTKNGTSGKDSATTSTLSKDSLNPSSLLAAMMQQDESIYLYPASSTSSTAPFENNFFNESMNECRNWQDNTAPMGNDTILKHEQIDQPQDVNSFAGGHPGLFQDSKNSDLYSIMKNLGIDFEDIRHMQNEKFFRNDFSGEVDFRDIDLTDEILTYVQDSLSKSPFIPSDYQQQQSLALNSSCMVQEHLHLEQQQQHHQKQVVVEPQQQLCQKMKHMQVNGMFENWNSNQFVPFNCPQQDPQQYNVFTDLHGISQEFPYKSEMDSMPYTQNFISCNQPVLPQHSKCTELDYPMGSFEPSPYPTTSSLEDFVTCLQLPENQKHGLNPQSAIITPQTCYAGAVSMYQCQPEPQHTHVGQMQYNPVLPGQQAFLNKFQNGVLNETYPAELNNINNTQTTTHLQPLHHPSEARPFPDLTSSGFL
# Sequence of CCAAT/enhancer-binding protein beta (Homo sapiens) (P17676 whole entry, looked up, the tested form may be a part): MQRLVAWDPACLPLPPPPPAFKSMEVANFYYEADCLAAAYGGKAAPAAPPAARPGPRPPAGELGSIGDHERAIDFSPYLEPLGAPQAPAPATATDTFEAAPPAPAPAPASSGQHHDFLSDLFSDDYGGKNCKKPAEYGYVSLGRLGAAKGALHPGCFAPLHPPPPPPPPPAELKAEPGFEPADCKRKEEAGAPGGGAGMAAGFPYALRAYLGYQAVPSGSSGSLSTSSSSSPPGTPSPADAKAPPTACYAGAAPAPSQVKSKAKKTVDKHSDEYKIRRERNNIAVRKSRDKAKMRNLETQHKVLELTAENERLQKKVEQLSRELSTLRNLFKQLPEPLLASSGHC
# Sequence of Hepatocyte nuclear factor 3-beta (Homo sapiens) (Q9Y261 whole entry, looked up): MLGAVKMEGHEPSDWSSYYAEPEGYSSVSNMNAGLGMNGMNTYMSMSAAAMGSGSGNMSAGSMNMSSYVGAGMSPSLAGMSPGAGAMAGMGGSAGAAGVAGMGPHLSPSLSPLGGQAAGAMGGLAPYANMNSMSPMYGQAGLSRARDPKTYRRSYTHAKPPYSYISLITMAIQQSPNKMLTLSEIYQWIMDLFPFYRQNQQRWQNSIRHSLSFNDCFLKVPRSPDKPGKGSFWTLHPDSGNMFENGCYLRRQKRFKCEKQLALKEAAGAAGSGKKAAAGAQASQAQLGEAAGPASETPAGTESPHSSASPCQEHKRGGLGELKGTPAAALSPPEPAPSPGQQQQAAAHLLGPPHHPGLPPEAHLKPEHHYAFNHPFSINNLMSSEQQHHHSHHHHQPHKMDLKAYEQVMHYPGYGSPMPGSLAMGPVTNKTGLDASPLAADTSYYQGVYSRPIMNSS
# Sequence of Transcription factor E2F1 (Homo sapiens) (Q01094 whole entry, looked up): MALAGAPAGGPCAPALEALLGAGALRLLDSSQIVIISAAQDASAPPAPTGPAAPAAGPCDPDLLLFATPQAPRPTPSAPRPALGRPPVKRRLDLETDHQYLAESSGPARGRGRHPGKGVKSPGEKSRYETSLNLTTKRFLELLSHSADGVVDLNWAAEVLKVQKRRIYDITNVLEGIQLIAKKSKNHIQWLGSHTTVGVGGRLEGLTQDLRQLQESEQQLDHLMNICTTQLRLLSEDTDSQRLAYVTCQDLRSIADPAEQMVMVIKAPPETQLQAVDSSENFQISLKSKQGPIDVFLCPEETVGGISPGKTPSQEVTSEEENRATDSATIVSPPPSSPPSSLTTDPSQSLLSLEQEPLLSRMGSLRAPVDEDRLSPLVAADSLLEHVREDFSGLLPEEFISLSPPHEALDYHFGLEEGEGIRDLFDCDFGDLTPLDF
# Sequence of Retinoic acid receptor alpha (Homo sapiens) (P10276 whole entry, looked up): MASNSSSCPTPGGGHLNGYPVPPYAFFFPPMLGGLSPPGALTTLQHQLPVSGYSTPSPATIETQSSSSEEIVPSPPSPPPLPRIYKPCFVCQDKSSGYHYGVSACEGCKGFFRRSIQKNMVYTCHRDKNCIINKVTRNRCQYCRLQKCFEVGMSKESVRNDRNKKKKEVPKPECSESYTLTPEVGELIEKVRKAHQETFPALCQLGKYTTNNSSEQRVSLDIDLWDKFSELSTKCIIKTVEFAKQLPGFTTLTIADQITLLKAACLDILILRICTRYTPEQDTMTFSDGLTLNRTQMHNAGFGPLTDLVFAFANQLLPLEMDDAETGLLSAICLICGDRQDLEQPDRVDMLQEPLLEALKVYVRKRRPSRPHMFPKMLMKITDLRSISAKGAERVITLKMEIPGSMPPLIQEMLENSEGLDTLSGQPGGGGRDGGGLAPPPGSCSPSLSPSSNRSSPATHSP
smiles,measurement,setting,value
Cc1ccc(C)c(O)c1C,outcome,[1],inactive
same,outcome,[2],inactive
same,outcome,[3],inactive
same,outcome,[4],inactive
same,outcome,[5],inactive
same,outcome,[6],inactive
same,outcome,[7],inactive
same,outcome,[8],inactive
same,outcome,[9],inactive
same,outcome,[10],inactive
same,outcome,[11],inactive
same,outcome,[12],inactive
same,outcome,[13],inactive
same,outcome,[14],inactive
same,outcome,[15],inactive
same,outcome,[16],inactive
same,outcome,[17],inactive
same,outcome,[18],inactive
Cc1ccc(Cl)cc1,outcome,[1],inactive
same,outcome,[2],inactive
same,outcome,[3],inactive
same,outcome,[4],inactive
same,outcome,[5],inactive
same,outcome,[6],inactive
same,outcome,[7],inactive
same,outcome,[9],inactive
same,outcome,[10],inactive
same,outcome,[11],inactive
same,outcome,[12],inactive
same,outcome,[13],inactive
same,outcome,[14],inactive
same,outcome,[15],inactive
same,outcome,[16],inactive
same,outcome,[17],inactive
same,outcome,[18],inactive
CC1(C)NC(=O)NC1=O,outcome,[1],inactive
same,outcome,[2],inactive
same,outcome,[3],inactive
same,outcome,[4],inactive
same,outcome,[5],inactive
same,outcome,[19],inactive
same,outcome,[20],inactive
same,outcome,[8],inactive
same,outcome,[9],inactive
same,outcome,[10],inactive
same,outcome,[11],inactive
same,outcome,[12],inactive
same,outcome,[13],inactive
same,AC50,[14],26.3 µM (active)
same,outcome,[15],inactive
same,outcome,[16],inactive
same,outcome,[17],inactive
same,outcome,[18],inactive
CCCCCCCC=O,outcome,[1],inactive
same,outcome,[2],inactive
same,outcome,[3],inactive
same,outcome,[4],inactive
same,outcome,[5],inactive
same,outcome,[6],inactive
same,outcome,[20],inactive
same,outcome,[7],inactive
same,outcome,[9],inactive
same,outcome,[10],inactive
same,outcome,[11],inactive
same,outcome,[12],inactive
same,outcome,[13],inactive
same,outcome,[14],inactive
same,outcome,[15],inactive
same,outcome,[16],inactive
same,outcome,[17],inactive
same,outcome,[18],inactive
O=C(N[C@@H](Cc1ccccc1)[C@@H](O)C(=O)N1C[C@@H](O)[C@@H](O)C1)c1cc2cc(Cl)ccc2[nH]1,outcome,[1],inactive
same,outcome,[2],inactive
same,outcome,[3],inactive
same,outcome,[4],inactive
same,AC50,[5],60.5 µM (active)
same,outcome,[6],inactive
same,AC50,[20],155 µM (active)
same,outcome,[7],inactive
same,outcome,[8],inactive
same,outcome,[9],inactive
same,AC50,[10],165 µM (active)
same,outcome,[11],inactive
same,outcome,[12],inactive
same,outcome,[13],inactive
same,outcome,[14],inactive
same,outcome,[15],inactive
same,outcome,[16],inactive
same,outcome,[17],inactive
same,outcome,[18],inactive
OC[C@@H](O)[C@@H](O)[C@H](O)[C@H](O)CO,outcome,[1],inactive
same,outcome,[2],inactive
same,outcome,[3],inactive
same,outcome,[4],inactive
same,outcome,[5],inactive
same,outcome,[19],inactive
same,outcome,[20],inactive
same,outcome,[7],inactive
same,outcome,[8],inactive
same,outcome,[9],inactive
same,outcome,[10],inactive
same,outcome,[11],inactive
same,outcome,[12],inactive
same,outcome,[13],inactive
same,outcome,[14],inactive
same,outcome,[15],inactive
same,outcome,[16],inactive
same,outcome,[17],inactive
same,outcome,[18],inactive
CCOc1ccc2c(c1)C(C)=CC(C)(C)N2,outcome,[1],inactive
same,outcome,[2],inactive
same,outcome,[3],inactive
same,AC50,[4],69.4 µM (active)
same,AC50,[5],175 µM (active)
same,outcome,[6],inactive
same,outcome,[20],inactive
same,outcome,[8],inactive
same,outcome,[9],inactive
same,AC50,[10],156 µM (active)
same,outcome,[11],inactive
same,AC50,[12],144 µM (active)
same,outcome,[13],inactive
same,AC50,[14],25.5 µM (active)
same,AC50,[15],181 µM (active)
same,outcome,[16],inactive
same,AC50,[17],179 µM (active)
same,outcome,[18],inactive

# — PubChem BioAssay (EPA / NIEHS)
